The source of these data is ChEMBL document CHEMBL1857833, “Screening and optimization of specific chemical series against human African Trypanosomiasis (HAT)”.

Values joined by “and” are separate entries in the source; they are usually repeats but may differ in a detail not shown here. Equal entries are not always repeated. The whole screen tested about 4,400 compounds, of which about 390 (8.9%) showed an effect of 50% or more. The sample holds strong results, similar compounds and a random draw of the others, so the mix is not that of the screen.

The test system of this assay is Trypanosoma brucei. The assay is described as follows: DNDI: Inhibition of Human African Trypanosomiasis, SBRI 427, in vitro at 2 ug.mL-1. It counts as functional.
Take `CSc1ccc(Oc2nc(C)ccc2/C(=N/O)N2CCN(C3CCCC3)CC2)cc1C`: the “% inhibition” value worked out at 13%.
The result for `CC1(C)Cc2cccc(Oc3ccc(/C(=N/O)NCC4CCCCC4)cn3)c2O1` reads 34%; that for `COc1cc(-c2nc(CN3CCN(C)CC3)co2)cc(OC)c1OC`, -2%.
On to `COc1ccc(-c2nc(Cn3nc(C)cc3C)co2)cc1`, for which the “% inhibition” value is recorded as -6%.
As for `CC1CCCN1/C(=N\O)c1cccnc1OCc1ccccc1F` (stereo not given), the figure is -5%.
As for `Fc1ccc(N2CCN(Cc3coc(-c4ccc(Cl)cc4Cl)n3)CC2)cc1`, the figure is 14%; as for `CCOc1ccccc1CN/C(=N\O)c1ccnc(Oc2ccc(Cl)cc2)c1`, 7%; as for `Cc1cc(C)cc(CN/C(=N\O)c2cccnc2Oc2ccc(Cl)cc2)c1`, 31%.
Regarding `Cc1ccc(-c2nc(CNC(c3ccccc3)c3ccccc3)co2)cc1`, the “% inhibition” value was -9%.
Take `COCC(C)NCc1coc(-c2ccc(Cl)cc2Cl)n1` (stereo not given): the “% inhibition” value was found to be 2%.
As to `COc1cc2c(cc1OC)C(C(C)C)N(Cc1coc(-c3ccc(F)cc3)n1)CC2` (stereo not given), the “% inhibition” value is listed as 5%.
The result for `COCC(C)N/C(=N\O)c1cccnc1Oc1ccccc1OCc1ccccc1` (stereo not given) reads -7%; that for `Cc1cccc(Oc2ccc(/C(=N/O)NC3CC(C)CC(C)(C)C3)cn2)c1` (stereo not given), 47%.
In the case of `CSc1ccc(Oc2ncccc2/C(=N/O)NCc2cccnc2)cc1`, the “% inhibition” value turned out to be 2%.
For `Cc1ccc(Oc2ncccc2/C(=N/O)NC(C)C)c2c1CCC2`, the “% inhibition” value was found to be 8%.
As for `COc1ccc(Oc2nc(C)ccc2/C(=N/O)NCCN2CCCC2)cc1`, the “% inhibition” value was determined as -2%.
The result for `COc1ccccc1CN/C(=N\O)c1ccc(C)nc1Oc1ccc(C)cc1OC` reads 11%; that for `C[C@@H]1C(NCc2coc(-c3cccs3)n2)C[C@H]2C[C@@H]1C2(C)C` (stereo not given in full), 62%.
As for `COC(=O)C1CCN(/C(=N\O)c2ccc(C)nc2Oc2ccc3ccccc3c2)CC1`, the figure is 19%; as for `CSc1ccc(Oc2nc(C)ccc2/C(=N/O)N(C)Cc2ccco2)cc1C`, 12%.
For the molecule `Cn1nc(C(C)(C)C)cc1NCc1coc(-c2ccccc2Br)n1`, the “% inhibition” value is recorded as -43%.
Regarding `CCOc1ccccc1CN/C(=N\O)c1cccnc1OC1CCC1`, the “% inhibition” value is given as 5%.
As for `O/N=C(/c1ccc(Oc2cccc3c2CCCC3)nc1)N1CCN(c2ccccc2)CC1`, the figure is 9%.
The result for `CCC(CC)N/C(=N\O)c1ccc(C)nc1Oc1ccc(C)cc1OC` reads 100%.
The result for `c1ccc2c(-c3nc(CNCCN4CCCCC4)co3)cccc2c1` reads 14%.
As for `COc1ccc(Oc2ncccc2/C(=N/O)NCC(C)C)cc1`, the “% inhibition” value is -7%.
For the molecule `CCOc1ccccc1CN/C(=N\O)c1ccc(Oc2cc(C)cc(C)c2)nc1`, the “% inhibition” value was found to be 28%.
The result for `O/N=C(\NC1CCc2ccccc21)c1cccnc1Oc1c(F)cccc1F` (stereo not given) reads 83%.
For the molecule `Cc1ccc(/C(=N/O)NCC2CC2)c(Oc2cc(Cl)ccc2Cl)n1`, the “% inhibition” value worked out at -4%.
The result for `O/N=C(\NC1CCCC1)c1ccc(Oc2cccc3c2CCCC3)nc1` reads 97%; that for `CCOc1cccc(-c2nc(CN(CCC#N)C3CCCCC3)co2)c1`, 18%; that for `COc1ccc(Oc2ncccc2/C(=N/O)NCc2ccccc2F)cc1`, 70%.
The result for `CC1CCCN1/C(=N\O)c1cccnc1Oc1ccc(F)cc1` (stereo not given) reads 2%; that for `Cc1ccc(/C(=N/O)NC2CCC(C)CC2)c(Oc2ccc3oc4ccccc4c3c2)n1` (stereo not given), 3%; that for `Cc1ccc(/C(=N/O)NC2CCc3ccccc32)c(Oc2ccc(F)c(Cl)c2)n1` (stereo not given), -22%.
As for `COc1cccc(Oc2ccc(/C(=N/O)Nc3ccc(C(C)C)cc3)cn2)c1`, the figure is -4%; as for `COc1ccc(Oc2ncccc2/C(=N/O)NCc2ccccc2OC)cc1`, 94%; as for `O/N=C(\NC1CCCCC1)c1ccnc(Oc2ccc(F)c(Cl)c2)c1`, 88%.
`C=CCN1CCN(/C(=N\O)c2ccnc(Oc3ccc(C)c4c3CCC4)c2)CC1`: the “% inhibition” value is 22%.
As for `COc1ccc(NCc2coc(-c3ccc(F)cc3)n2)cc1`, the figure is -3%; as for `CCOc1ccc(Oc2cc(/C(=N/O)NCC(C)(C)C)ccn2)cc1`, 43%; as for `O/N=C(\NC1CCC1)c1cccnc1Oc1ccc2c(c1)CCCC2`, 100%.
Consider `Cc1ccc(/C(=N/O)N2CCCC2C)c(Oc2cccc(C(C)C)c2)n1` (stereo not given), for which the “% inhibition” value is recorded as 0%.
With `CCc1ccc(Oc2ccc(/C(=N/O)NCC3CC3)cn2)cc1`, the “% inhibition” value is listed as 99%.
With `Cc1ccc(/C(=N/O)NC2CCC2)c(Oc2ccc3oc4ccccc4c3c2)n1`, the “% inhibition” value is reported as 101%.
Turning to `c1ccc(Oc2ccc(NCc3coc(-c4cccc5ccccc45)n3)cc2)cc1`, the “% inhibition” value was 1%.
As for `COc1cccc(-c2nc(CN(C)C(C)(C)C)co2)c1`, the figure is 31%; as for `CCC(CC)NCc1coc(-c2ccccc2Cl)n1`, -8%; as for `COc1ccccc1Oc1ncccc1/C(=N/O)N1CCOCC1`, 16%.
For the molecule `C1=CCN(Cc2coc(-c3ccco3)n2)CC1`, the “% inhibition” value is listed as 30%.
In the case of `COc1cccc(Oc2ccc(/C(=N/O)N3CCSC3)cn2)c1`, the “% inhibition” value is 6%.
Consider `Cc1ccc(Oc2ncccc2/C(=N/O)N2CCC3CCCCC3C2)c2c1CCC2` (stereo not given), for which the “% inhibition” value is given as -7%.
With `CCC(CC)N/C(=N\O)c1cccnc1OCc1ccccc1`, the “% inhibition” value was determined as 94%.
Turning to `COCCN/C(=N\O)c1ccnc(Oc2ccc(Cl)cc2)c1`, the “% inhibition” value was determined as 55%.
As for `COC(=O)C1CCN(/C(=N\O)c2cccnc2OCC(C)C)CC1`, the figure is 5%; as for `CCCN/C(=N\O)c1ccc(Oc2cc(C)cc(C)c2)nc1`, 20%.
Take `Clc1cccc(N2CCN(Cc3coc(-c4ccccc4Br)n3)CC2)c1`: the “% inhibition” value was 7%.
On to `CN(Cc1coc(-c2ccc(C(F)(F)F)cc2)n1)C1CCN(Cc2ccccc2)C1` (stereo not given), for which the “% inhibition” value is on record as 0%.
The result for `Cc1ccc(Oc2ncccc2/C(=N/O)NCc2ccco2)c2c1CCC2` reads -6%; that for `CCN(CC)CCN(C)Cc1coc(-c2cccs2)n1`, 4%.
For the molecule `O/N=C(\NC1CCCCC1)c1ccc(Oc2ccc3ccccc3c2)nc1`, the “% inhibition” value amounted to 77%.
As for `COc1cc(-c2nc(CNCC(c3ccccc3)c3ccccc3)co2)cc(OC)c1OC`, the figure is 22%; as for `CCC(C)(C)N/C(=N\O)c1ccc(C)nc1Oc1cc(Cl)ccc1Cl`, 63%; as for `CC(=O)c1ccc(N2CCN(Cc3coc(-c4ccccc4Cl)n3)CC2)cc1`, -7%.
With `Cc1cc(N)nn1Cc1coc(-c2ccc(F)cc2)n1`, the “% inhibition” value was determined as 12%.
For the molecule `O/N=C(\Nc1ccon1)c1ccc(Oc2cccc3cccnc23)nc1`, the “% inhibition” value is 13%.
Regarding `CC1CCC(N/C(=N\O)c2ccc(Oc3c(F)c(F)cc(F)c3F)nc2)CC1` (stereo not given), the “% inhibition” value was 17%.
As for `CC1CCC(C)N1/C(=N\O)c1cccnc1OCC(C)(C)C` (stereo not given), the figure is 93%; as for `Cc1ccc(/C(=N/O)NC(C)C)c(OCc2ccccn2)n1`, 11%; as for `Cc1ccc(/C(=N/O)NCC2CCCO2)c(Oc2ccc(F)c(Cl)c2)n1` (stereo not given), 42%.
For `Cc1ccc(/C(=N/O)NCCC2CCCN2C)c(Oc2ccc3oc4ccccc4c3c2)n1` (stereo not given), the “% inhibition” value is 13%.
As for `CC(c1ccccc1)N(C)Cc1coc(-c2ccc(C(F)(F)F)cc2)n1` (stereo not given), the figure is 7% and -11%.
As to `O/N=C(/c1cccnc1Oc1ccc(-n2cncn2)cc1)N1CCCc2ccccc21`, the “% inhibition” value is 10%.
Turning to `C=C(C)CN(CC)Cc1coc(-c2cccc3ccccc23)n1`, the “% inhibition” value was -7%.
With `COc1cccc(-c2nc(CN3CCN(c4ccccc4OC)CC3)co2)c1`, the “% inhibition” value is listed as -9%.
`Cc1ccc(CN/C(=N\O)c2cccnc2Oc2c(F)cccc2F)o1`: the “% inhibition” value is given as 0%.
For the molecule `CC(C)c1nccn1Cc1coc(-c2ccc(OC(F)(F)F)cc2)n1`, the “% inhibition” value is reported as 56%.
In the case of `O/N=C(\NC1CCc2ccccc21)c1ccc(Oc2ccc3oc4ccccc4c3c2)nc1` (stereo not given), the “% inhibition” value was 19%.
As for `COc1cccc(OC)c1CNCc1coc(-c2ccc(Br)cc2)n1`, the figure is 7%; as for `CCOc1cccc(Oc2ncccc2/C(N)=N/O)c1`, 10%; as for `CCCN/C(=N\O)c1cccnc1Oc1ccccc1`, 8%.
`CC(C)c1ccc(Oc2ncccc2/C(N)=N/O)cc1`: the “% inhibition” value is 16%.
As for `Brc1ccc(-c2nc(CNC34C[C@H]5C[C@@H](C3)C[C@@H](C4)C5)co2)cc1`, the “% inhibition” value was determined as 62%.
The result for `CCOc1ccc(-c2nc(CNC(CC)c3ccccc3)co2)cc1` (stereo not given) reads 1% and -14%; that for `CC(C)COc1ncccc1/C(=N/O)Nc1ccccc1`, 5%.
As for `CCOc1ccccc1CN/C(=N\O)c1cccnc1Oc1c(F)cccc1F`, the figure is 41%; as for `CCCN(Cc1coc(-c2cccc(C)c2)n1)c1ccccc1`, 7%; as for `CSc1ccc(Oc2nc(C)ccc2/C(=N/O)n2nc(C)cc2C)cc1C`, 16%.
The result for `Brc1ccc(-c2nc(CNCCN3CCCCC3)co2)cc1` reads 43%; that for `CSc1ccccc1Oc1ncccc1/C(=N/O)N1CCN(c2ccccc2)CC1`, 22%; that for `CN(C)CC(C)(C)CNCc1coc(-c2ccc(C(C)(C)C)cc2)n1`, 9%.
`COc1ccc(Oc2nc(C)ccc2/C(=N/O)NC2CC2)cc1`: the “% inhibition” value stood at 4%.
As for `Brc1ccccc1-c1nc(CNCc2ccccc2)co1`, the figure is 11%; as for `Cc1ccccc1-c1nc(CNCC(C)(C)CN(C)C)co1`, -8%; as for `O=[N+]([O-])c1ccc(N2CCN(Cc3coc(-c4cccc(F)c4)n3)CC2)cc1`, -6%.
With `C=CCc1ccc(Oc2cc(/C(=N/O)NCc3ccc(OC)cc3)ccn2)c(OC)c1`, the “% inhibition” value is 88%.
Consider `C#CCN(C)Cc1coc(-c2ccc(C)cc2)n1`, for which the “% inhibition” value is -1%.
In the case of `CC(C)c1ccc(N/C(=N\O)c2ccnc(Oc3ccc(F)c(Cl)c3)c2)cc1`, the “% inhibition” value was determined as 0%.
Regarding `CC(C)COc1ncccc1/C(=N/O)NC1CCCC1`, the “% inhibition” value came to 97%.
The result for `CC(C)COc1ncccc1/C(=N/O)N1CCC(C)CC1` reads -1%; that for `CC(C)c1ccc(N/C(=N\O)c2ccc(Oc3cccc4ccccc34)nc2)cc1`, 16%; that for `CCc1ccc(Oc2ncccc2/C(=N/O)N2CC(C)CC(C)C2)cc1` (stereo not given), 15%.
With `Cc1ccccc1CN/C(=N\O)c1cccnc1OCC(C)C`, the “% inhibition” value is 11%.
For the molecule `CN(CCc1ccccn1)Cc1coc(-c2ccc(Cl)cc2Cl)n1`, the “% inhibition” value worked out at -26%.
For the molecule `Cc1cccc(N2CCN(Cc3coc(-c4ccc(OC(F)(F)F)cc4)n3)CC2)c1C`, the “% inhibition” value was -7%.

By % inhibition is commonly meant the drop in the measured response relative to a control, in per cent.
